# PP5 inh: PP5 (human) phosphatase inhibition. inhibition, % at 6.7 µM. purified PP5c, OMFP substrate fluorescence. AID 1987. actives 0.18% (n = 320,000);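 active = inhibition above the campaign's mean inhibition across all tested compounds plus 3 SD, cut at about 9.5% in these data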
# PP1 inh: counter-screen for PP5 inhibitors: inhibitors of human PP1-alpha; P62136; purified PP1alpha, OMFP fluorescence; inhibition, % at 6.7 µM; actives 0.9% (n = 320,000); AID 2235;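 active = inhibition above the mean inhibition of all tested compounds plus 3 SD, computed separately for each screening campaign, cut at about 15% in these data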
# Target sequence (P62136 whole entry, looked up): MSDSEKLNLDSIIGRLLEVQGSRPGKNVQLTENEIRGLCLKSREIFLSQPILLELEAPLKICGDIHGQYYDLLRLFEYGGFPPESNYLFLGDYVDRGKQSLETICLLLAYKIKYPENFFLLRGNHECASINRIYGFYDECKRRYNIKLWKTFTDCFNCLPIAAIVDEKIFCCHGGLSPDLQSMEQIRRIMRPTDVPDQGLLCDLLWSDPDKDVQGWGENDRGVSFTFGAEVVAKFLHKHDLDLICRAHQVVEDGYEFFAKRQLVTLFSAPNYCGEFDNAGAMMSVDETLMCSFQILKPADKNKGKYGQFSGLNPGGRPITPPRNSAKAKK
# bovine MsrA act: activators of bovine methionine sulfoxide reductase A | actives 0.3% (n = 360,000) | AID 602163 | purified bovine MsrA, absorbance read-out | activation, % at 10.6 µM; in the data active = activation above about 7.5%
# EBNA-1 inh: blocks EBNA-1 binding to DNA | actives 0.34% (n = 300,000) | EBNA-1 DNA binding, fluorescence polarization | inhibition, % at 14.8 µM; in the data active = inhibition above about 28%
# MsrA inh: bovine MsrA inhibition; purified bovine MsrA, absorbance read-out; actives 0.75% (n = 360,000); inhibition, % at 15.5 µM; AID 651718; in the data active = inhibition above about 4.5%
# ZTA counter: counter-screen for EBNA-1 inhibitors: inhibitors of Epstein-Barr virus ZTA. P03206. ZTA-DNA binding, fluorescence polarization. inhibition, % at 11 µM. actives 0.15% (n = 320,000). AID 2234; in the data active = inhibition above about 33%
# Target sequence (P03206 whole entry, looked up): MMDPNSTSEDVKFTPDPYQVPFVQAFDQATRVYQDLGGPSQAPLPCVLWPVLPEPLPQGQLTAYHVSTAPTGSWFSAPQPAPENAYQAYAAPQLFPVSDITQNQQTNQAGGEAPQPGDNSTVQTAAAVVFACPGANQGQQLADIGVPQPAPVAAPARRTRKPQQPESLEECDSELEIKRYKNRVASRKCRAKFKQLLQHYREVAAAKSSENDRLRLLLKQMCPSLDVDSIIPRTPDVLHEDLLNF
# PP1 confirm: confirmation of human PP1 phosphatase inhibitors. inhibition, % at 6.7 µM. actives 52% (n = 1,900). AID 2358. purified PP1alpha, OMFP substrate fluorescence. shares compounds with PP1 inh;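 active = mean PP1 inhibition above a set limit taken from the earlier primary screen, cut at about 15% in these data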
# PP5 inh counter: inhibits human PP5 phosphatase in PP1 counter-screen; inhibition, % at 6.7 µM; shares compounds with PP1 inh; purified PP5c, OMFP fluorescence; actives 4% (n = 1,900);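 active = mean PP5 inhibition over triplicate wells above about 9.5% taken from the earlier PP1 screen, limit read from the data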
# A number is an active result; i = inactive; nt = no result shown. This is a sample that favours compounds with a hit; in the whole collection about 2.3% have one here.
SMILES,PP5 inh,PP1 inh,bovine MsrA act,EBNA-1 inh,MsrA inh,ZTA counter,PP1 confirm,PP5 inh counter
COC(=O)[C@]12C[C@H](CC(=O)N3CCCCC3)C(=O)N(Cc3ccccc3)C1=C[C@H](C(C)(C)C)O[C@@H]2C,nt,nt,nt,nt,i,nt,nt,nt
O=C1Nc2ccccc2N2CCCC12 (configuration not stated),i,21.5,nt,i,nt,i,i,49.2
O=C(CSC(=S)N1CCOCC1)Nc1nc(-c2ccccc2)c(-c2ccccc2)o1,i,18.4,i,i,i,i,i,i
COc1cnc(-c2ccccn2)nc1Oc1c(C)cccc1C,i,19,i,i,i,i,25,i
Cc1cc2cc(C(c3nnnn3Cc3ccco3)N3CCc4ccccc43)c(=O)[nH]c2cc1C (configuration not stated),i,i,i,i,i,i,nt,nt
Cc1ccc(S(=O)(=O)N=Nc2c(O)[nH]c3ccccc23)cc1,i,i,i,i,i,i,nt,nt
CN(C(=O)COC(=O)C1CCN(S(=O)(=O)c2ccc3c(c2)OCCO3)CC1)c1ccccc1,i,i,i,i,i,i,nt,nt
Cc1nc(-c2ccccn2)nc(N(C)c2ccccc2)c1Cl,i,27.5,i,i,i,i,23.4,i
COCCNC(=O)/C(C#N)=C\c1ccc(CNS(=O)(=O)c2ccc(C)cc2)o1,i,i,i,i,i,i,nt,nt
O=C(Nc1ccc(N2CCOCC2)c(S(=O)(=O)Nc2ccccc2Cl)c1)c1ccccc1,i,i,i,nt,i,i,nt,nt
Cc1cccc(C)c1NC(=O)C1(C)CN(S(C)(=O)=O)CC(=O)N1CCc1ccccc1F (configuration not stated),nt,nt,nt,nt,i,nt,nt,nt
COc1ccc(C2CC(c3cccs3)=NN2S(C)(=O)=O)cc1 (configuration not stated),i,i,i,i,i,i,nt,nt
COc1ccc(/C=C2\SC(=O)N(CCNC(=O)C3CC4C=CC3C4)C2=O)cc1 (configuration not stated),i,i,i,i,i,i,nt,nt
COc1ccc(-c2cc(C(=O)NNC(=S)NC(=O)c3c(-c4ccccc4)noc3C)[nH]n2)cc1,i,18,i,i,i,i,17,i
COC(=O)c1ccc(NC(=O)c2ccc3c(c2)NC(=O)C2CCCN32)cc1 (configuration not stated),i,34.4,nt,nt,nt,i,27.3,i
c1cc2c3c(cccc3c1)NC1(CCCCC1)N2,i,26,i,i,i,i,i,18
COC(=O)c1cc2c(c3c4cc(F)ccc4n(S(=O)(=O)c4ccccc4)c13)C(=O)N(Cc1ccccc1)C2,nt,nt,nt,nt,i,nt,nt,nt
CCOC(=O)c1sc(-c2ccc(Cl)cc2Cl)nc1O,i,21,i,i,i,i,21,i
Cn1nccc1NC(=O)COCC(=O)O,i,i,i,i,i,i,nt,nt
CCOc1ccc(CN2CCN(Cc3cc4c(cc3Cl)OCO4)CC2CCO)cc1 (configuration not stated),i,i,i,i,i,i,nt,nt
CCOC(=O)c1cnc[nH]c1=O,nt,nt,i,nt,i,nt,nt,nt
COc1ccc(-c2nnc(NC(=O)c3ccc(S(=O)(=O)N4CCCc5ccccc54)cc3)o2)cc1,i,29,i,i,nt,i,40,i
CCOC(=O)c1ncccc1NC(=O)CC(=O)Nc1cccnc1C(=O)OCC,i,27,i,i,i,i,i,i
CC(=O)OCCn1c(C)[n+](CCOC(C)=O)c2cc(Cl)c(Cl)cc21,i,i,i,i,i,i,nt,nt
Cc1nnc(NC(=O)c2ccc(S(=O)(=O)N3CCc4ccccc4C3)cc2)o1,i,24,i,i,i,i,21,i
SMILES,PP5 inh,PP1 inh,bovine MsrA act,EBNA-1 inh,MsrA inh,ZTA counter,PP1 confirm,PP5 inh counter
CCN(CC)c1nc(-c2ccccn2)nc(-c2ccccc2)c1C#N,i,i,i,i,i,i,nt,nt
CC(N=Cc1c(O)c2ccccc2oc1=O)C(=O)O (configuration not stated),i,i,i,i,i,i,nt,nt
Cc1ccccc1NC(=O)C(=O)NNC(=O)COc1ccc2ccccc2c1,i,18,i,i,i,i,i,i
Cc1cc(C(F)(F)F)c(C#N)c(SCC(=O)Nc2nc3ccccc3s2)n1,i,i,i,i,i,i,nt,nt
CCCCN(CCCC)S(=O)(=O)c1ccc(C(=O)Nc2nnc(COC)o2)cc1,i,23,i,i,nt,i,16,i
Cc1ccccc1-c1nc(CS(=O)(=O)CC(=O)N2CCOCC2)c(C)o1,i,i,i,i,i,i,nt,nt
COc1ccc(-c2oc3ccccc3c2C#Cc2cncn2C)cc1,i,17.5,i,nt,i,i,24.6,i
COc1cc(CNc2ncn[nH]2)ccc1OCc1cccc(C)c1,i,i,i,i,i,i,nt,nt
Cc1ccsc1/C=C/c1ccc2cccc(O)c2n1,i,21,i,i,i,i,19,i
COCc1[nH]nc2c1C(c1ccc3c(c1)OCO3)N(Cc1ccccc1)C2=O (configuration not stated),nt,nt,nt,nt,i,nt,nt,nt
O=C(O)c1cccc(S(=O)(=O)N2CCC(n3nnc4cc(C(F)(F)F)ccc43)CC2)c1,i,i,i,i,i,i,nt,nt
Clc1ccc(-c2ccc(/C=N/Nc3nncc(-c4ccccc4)n3)o2)cc1,i,i,i,i,i,i,nt,nt
O=[N+]([O-])c1cc(-c2n[nH]c(-c3ccccc3)n2)cc([N+](=O)[O-])c1,i,i,i,i,i,i,nt,nt
O=C(Nc1nnc(C2CC2)o1)c1ccc(S(=O)(=O)N2CCCc3ccccc32)cc1,i,33,i,i,i,i,31,i
O=C(Nc1ccc(Br)cc1)c1ccc(N2C(=O)C3CC=C(Cl)CC3C2=O)cc1 (configuration not stated),i,27,i,i,i,i,26,i
COc1ccc2nc3cc(Cl)ccc3c(Nc3cc(CN4CCCC4)c(O)c(CN4CCCC4)c3)c2n1,i,32,i,i,i,i,i,i
Cc1ccc(C(=O)Nc2nc(-c3ccccn3)cs2)s1,i,33.8,i,nt,i,i,32.5,i
N#Cc1c(-c2ccco2)cc(-c2ccccn2)nc1N,i,26.7,i,i,i,i,i,i
COc1cccc(-c2cnc(C(O)c3c(C)ccc4ccccc34)[nH]2)c1 (configuration not stated),nt,nt,i,nt,i,nt,nt,nt
O=C(CNC(=O)C1COc2ccccc2O1)Nc1ccc(F)c(F)c1 (configuration not stated),nt,nt,i,nt,i,nt,nt,nt
O=C(O)c1cc(-c2ccccc2Cl)n(-c2cccc(Cl)c2)n1,i,18,i,i,i,i,i,i
O=C(N=Nc1c(O)[nH]c2ccccc12)c1cc(-c2cccs2)[nH]n1,i,18,i,i,i,i,24,i
Cc1cccc(-n2c(-c3ccncc3)n[nH]c2=S)c1C,i,18.6,i,i,i,i,i,i
COc1cccc(/C=N/Nc2cc(-n3nc(C)cc3-c3ccccc3)ncn2)c1O,i,21,i,i,i,i,32,i

# Compound activity (PubChem)
